Experimental data as given in paper PMC5540273 (PLoS ONE, 2017).

Assays:
Settings in all cases: concentration: 1 μM, replicates: in singlicate; n = 1
INSR = system: INSR
IRAK1 = system: IRAK1
IRAK3 = system: IRAK3
IRAK4 = system: IRAK4
ITK = system: ITK
[1] = system: JAK1(JH1domain-catalytic)
[2] = system: JAK1(JH2domain-pseudokinase)
[3] = system: JAK2(JH1domain-catalytic)
[4] = system: JAK3(JH1domain-catalytic)
JNK1 = system: T1, JNK1
T1 construct: gene MAPK8
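Note: KINOMEscan kinase panel screen.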

SMILES	%Inh (INSR)	%Inh (IRAK1)	%Inh (IRAK3)	%Inh (IRAK4)	%Inh (ITK)	%Inh [1]	%Inh [2]	%Inh [3]	%Inh [4]	%Inh (JNK1)
CCC(=O)c1c(-c2ccccc2)c2cc(Cl)ccc2c(=O)n1Cc1cc(S(C)(=O)=O)n(CC(N)=O)n1	0%	0%	0%	0%	0%	0%	51%	0%	0%	99%
FC(F)(F)c1ccc(-c2ncn(CCCN3CCOCC3)c2-c2ccncc2)cc1 [SB-217780]	0%	0%	10%	0%	9%	0%	0%	27%	0%	55%
Nc1ncnc2c1ncn2-c1ccc(Cl)cc1 [AH2635]	0%	17%	0%	0%	0%	2%	0%	4%	0%	0%
CN1C(=O)C(Nc2cc(Cl)c(O)c(Cl)c2)=C(c2ccc(Cl)cc2)C1=O [SB-404321]	0%	0%	0%	0%	0%	13%	0%	0%	0%	24%
COc1cc2ncn(-c3cc(OCc4ccncc4)c(C(N)=O)s3)c2cc1OC [GSK336313]	1%	8%	0%	0%	4%	6%	0%	0%	0%	0%
CCc1ccc(-c2ccc3c(c2)-c2nn(C)cc2S(=O)(=O)N3C)cc1	0%	0%	0%	10%	0%	0%	10%	0%	0%	0%
COc1ccc(CNC(=O)NC2CCN(c3ccnc(Nc4ccc(F)cc4)n3)C2)cc1 (centres unmarked) [GSK1379706]	17%	45%	0%	0%	8%	13%	0%	39%	0%	19%
COc1cccc(-n2cnc3c(N)ncnc32)c1 [SKF-97416]	0%	38%	42%	0%	0%	0%	58%	44%	19%	0%
CCC(=O)c1c(-c2ccccc2)c2cc(Cl)ccc2c(=O)n1Cc1cc(C(=O)NC2CC2)n(C)n1	0%	21%	0%	20%	0%	10%	3%	0%	6%	99.7%
Cc1ccc(-c2ccc3c(ccc4sc5c(c43)NC[C@@H](C)N=C5N(C)C)n2)cn1	0%	0%	0%	0%	0%	0%	0%	0%	0%	4%
OCCCNc1nccc(-c2c(-c3cccc(C(F)(F)F)c3)nn3cc(C(F)(F)F)ccc23)n1 [GW630813]	0%	29%	0%	2%	0%	14%	0%	0%	0%	0%
Fc1cccc(CSc2nnc(-c3ccc4c(c3)CCO4)o2)c1	23%	21%	6%	100%	16%	11%	0%	0%	3%	8%
COc1ccc(Nc2nccc(N3CCC(NS(=O)(=O)c4ccc(NC(C)=O)cc4)C3)n2)cc1 (centres unmarked) [GSK1379729]	4%	0%	17%	57%	19%	66%	0%	95.6%	5%	20%
CCC(=O)c1c(-c2ccccc2)c2cc(Cl)ccc2c(=O)n1Cc1cc(S(C)(=O)=O)n(CC(F)F)n1	0%	26%	0%	27%	0%	2%	0%	0%	0%	99.1%
COC(=O)c1c(-c2ccccc2)c2cc(C)ccc2c(=O)n1Cc1ccccc1	1%	21%	0%	20%	1%	0%	0%	0%	0%	44%
CCC(=O)c1c(-c2ccccc2)c2cc(Cl)ccc2c(=O)n1Cc1cc(S(C)(=O)=O)n(CCC(C)(C)O)n1	13%	2%	25%	1%	5%	3%	0%	0%	3%	99.6%
C[C@@H]1CC[C@H](C(=O)NC2CCCCC2)CN1c1cc(-c2ccc3c(N)n[nH]c3c2)nc(N)n1 [GSK2291363]	10%	34%	0%	28%	22%	7%	11%	9%	0%	34%
Cc1ccc(Oc2ccc(Nc3ncnc4cc[nH]c34)cc2C)cn1	11%	6%	16%	0%	0%	0%	24%	18%	0%	43%

SMILES	%Inh (INSR)	%Inh (IRAK1)	%Inh (IRAK3)	%Inh (IRAK4)	%Inh (ITK)	%Inh [1]	%Inh [2]	%Inh [3]	%Inh [4]	%Inh (JNK1)
COc1ccc(-c2cc3c(C)nc(N)nc3n([C@H]3CC[C@H](O)CC3)c2=O)cn1	0%	0%	0%	0%	0%	0%	0%	0%	0%	0%
Cl.c1ccc(Cn2cnc3cc(Nc4ncnc5ccccc45)ccc32)cc1 [GW272142]	0%	26%	0%	15%	7%	4%	0%	0%	0%	13%
CCn1c(-c2nonc2N)nc2ccccc21 [SB-693162/GW549034]	17%	0%	0%	48%	0%	8%	0%	0%	0%	78%
Cc1cc(Nc2nc(-c3cccc(C)n3)nc3ccccc23)ccn1 [GW872411]	0%	0%	0%	0%	0%	4%	81%	0%	0%	0%
Cl.NS(=O)(=O)c1cccc(Nc2cc(-c3ccc(F)cc3)n[nH]2)c1 [GW824645]	5%	0%	0%	0%	0%	0%	23%	48%	0%	8%
CN(C)c1cc(-c2ccc3c(N)n[nH]c3c2)nc(N)n1 [GSK2219329]	0%	0%	0%	0%	6%	6%	7%	0%	0%	0%
CCc1nc(-c2cccc(C)c2)c(-c2ccncc2)s1	0%	0%	0%	0%	4%	0%	41%	1%	0%	57%
Nc1nc(-c2ccccc2F)c(-c2ccnc3ccccc23)s1 [GW560459]	94.4%	30%	17%	15%	3%	18%	0%	9%	0%	56%
Nc1nccc2scc(-c3ccc4c(c3)CCN4C(=O)Cc3ccccc3)c12 [GSK2576924]	0%	0%	0%	0%	4%	19%	0%	4%	0%	0%
COC(=O)c1c(-c2ccccc2)c2cc(Br)ccc2c(=O)n1Cc1ccc(NC(=O)CCC(=O)O)cc1	8%	8%	25%	16%	12%	5%	0%	0%	0%	99%
CCCNC(=O)Nc1ccc(Oc2ncnc3ccn(C)c23)cc1	31%	16%	0%	15%	5%	17%	0%	1%	0%	0%
Nc1n[nH]c2nnc(-c3ccccc3)c(-c3ccccc3)c12 [GW554060]	3%	12%	9%	19%	12%	21%	0%	10%	0%	19%
O=C(Nc1n[nH]c2cc(-c3ccccc3F)ccc12)C1CC1 [SB-733371]	0%	0%	0%	0%	0%	0%	17%	27%	0%	33%
Cc1nnc(-c2ccc3ncn(-c4ccc(S(C)=O)cc4)c3c2)o1 (centres unmarked)	0%	0%	0%	0%	15%	33%	28%	0%	0%	6%
COc1cc2nccc(Nc3cccc(Oc4ccccc4)c3)c2cc1OC.Cl [GW284543]	4%	0%	2%	0%	13%	0%	1%	0%	0%	1%
CN1C(=O)C(Nc2ccccc2)=C(c2ccccc2)C1=O [SB-300079]	22%	16%	0%	0%	0%	0%	33%	42%	2%	14%
COc1cccc(C2=C(N(C)c3ccccc3)C(=O)NC2=O)c1 [SB-334865]	0%	42%	20%	24%	16%	13%	0%	0%	0%	30%
